# Bioassay records: PubChem, National Center for Advancing Translational Sciences (NCATS)
# This is a sample that favours compounds with a hit; in the whole collection about 2.4% have one here.
# AmpC inh no det: AmpC beta-lactamase inhibition, detergent-free assay; AID 585; P00811; 71,000 tested, 1.8% active; AmpC nitrocefin hydrolysis, absorbance 480 nm, no detergent; Potency, µM (highest dose often 28.7 µM), inactives show top-dose activity change, negative = inhibition; further: % of control where 0% means no effect
# Target sequence (P00811 whole entry, looked up): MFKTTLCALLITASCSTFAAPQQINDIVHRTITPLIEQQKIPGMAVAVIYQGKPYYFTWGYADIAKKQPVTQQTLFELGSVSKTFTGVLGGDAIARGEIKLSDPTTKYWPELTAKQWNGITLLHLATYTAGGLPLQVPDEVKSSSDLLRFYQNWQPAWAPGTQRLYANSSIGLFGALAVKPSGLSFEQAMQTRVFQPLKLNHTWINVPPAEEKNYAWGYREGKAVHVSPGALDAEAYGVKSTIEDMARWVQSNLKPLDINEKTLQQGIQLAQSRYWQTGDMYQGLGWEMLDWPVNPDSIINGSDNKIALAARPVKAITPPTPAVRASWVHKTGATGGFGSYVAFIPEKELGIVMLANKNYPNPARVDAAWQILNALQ
#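 AmpC, 20 mM phosphate pH 7.0; 15 min cpd preinc, RT; start with nitrocefin (800 uM stock); A480 kinetic read, 20 s intervals, 4 min. No-enzyme wells = negative control.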
# LT uptake inh: blocks cellular internalization of anthrax lethal toxin; Cells, anthrax lethal toxin internalization, FRET ratio (460/530); Potency, µM (highest dose often 40 µM), without a hit: at the top dose activity change, negative = inhibition, most hits filed as inhibitors; 70,000 tested, 0.67% active; further: on the % scale 0 is the no-effect control and ±100 the full control effect; nearly all actives have a fitted effect of over 50% in size
# AmpC det inh: blocks E. coli AmpC beta-lactamase in presence of detergent | purified AmpC, nitrocefin hydrolysis with detergent | AID 584 | Potency, µM (series often up to 28.7 µM), for the others: top-dose activity change, negative = inhibition | 71,000 tested, 0.09% active; active means well fitted curve in the direction sought with a large enough effect; inconclusive means small, poorly fitted or top-dose-only effect; further: on the % scale 0 is the no-effect control and ±100 the full control effect
#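 E. coli AmpC (5.3 nM) in 20 mM phosphate pH 7.0 with 0.01% Triton X-100, preincubated 15 min RT with compound; nitrocefin (2 uL of 800 uM stock) hydrolysis followed by 480 nm absorbance every 20 s over 4 min.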
# SmPrx2 inh: Schistosoma mansoni Prx2 inhibition; S. mansoni Prx2 activity coupled to TGR/GSH (TGR is thioredoxin glutathione reductase), NADPH fluorescence loss, qHTS; Potency, µM; 65,000 tested, 0.07% active; AID 448
#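 Purified S. mansoni TGR and Prx2 in pH 7.4 phosphate buffer with EDTA and Tween-20 were preincubated with compounds for 15 min. Further NADPH/GSH was added, then a 2.5 mM H2O2 aliquot initiated turnover, followed kinetically by NADPH fluorescence.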
# Numbers without * were called inactive; ? = inconclusive; nt = not tested or not shown; [ ] = remark or other dose. Unless noted, the call rests on the fitted dose curve. Potency means the concentration at half of the fitted maximal effect.
SMILES,AmpC inh no det,LT uptake inh,AmpC det inh,SmPrx2 inh
CCC(Sc1nccn1C)C(=O)Nc1cccc2ccccc12 (stereo unspecified),-3%,-4%,-6%,>57
Cc1noc(C)c1C(=O)N1CCC[C@@]2(CCN(C(=O)Nc3ccccc3)C2)C1,5%,4%,0%,>57
COc1cccc(-c2cc(C(=O)Nn3cnnc3)c3ccccc3n2)c1,-9%,-5%,12%,>57
CCCCC[C@@H](O)[C@@H]1C(=O)O[C@@H](C)[C@@H](O)\C=C/C=C\C=C/C=C\C=C(\C)[C@H](O)C[C@H](O)C[C@H](O)C[C@H](O)C[C@H](O)C[C@H](O)C[C@@H]1O,31%[5.75 µM],-8%[8 µM],-1%[5.75 µM],>57
CC1(C)S[C@@H]2[C@H](NC(=O)[C@@H](N)c3ccc(O)cc3)C(=O)N2[C@H]1C(=O)O,1.3µM*,2%[3.58 µM],0.32µM*,>57
O=C(CSc1nnc(Cc2ccccc2)o1)N1CCCc2ccccc21,28%,4%,12%,>57
C/C(=C\C(=O)c1ccc(C)cc1)Nc1cccc(O)c1,-6%,10µM*,9%,nt
CCOC(=O)C1=C(N)Oc2ccc(Br)cc2[C@@H]1[C@@H](C#N)C(=O)OCC,0%,?,0%,39*
CC(C)CO/N=C1/C[C@@H](O)[C@@H](O)[C@@H]2[C@@H]3C(=O)N(C[C@@H]4CCCO4)C(=O)[C@H]3CC[C@H]12,nt,3%[0.32 µM],nt,nt
COc1ccc(C)cc1NC(=O)c1cc2c(CO)cnc(C)c2oc1=N,3.2µM*[single pt active],?,13%,>57
Cn1c(C(=O)Nc2ccc3c(c2)OCO3)cc2c(=O)n(C)c3ccccc3c21,4µM*[single pt active],?,6%,>57
COc1ccccc1-n1c(SCC(=O)NC(C)(C)C)nc(O)cc1=O,-4%,?,-2%,>57
O=C(Nc1nc(-c2ccc(S(=O)(=O)N3CCCCCC3)cc2)cs1)c1cccs1,7.9µM*,?,-3%,>57
Cc1nn(-c2ccccc2)c(Cl)c1C(=O)N1CCN(c2ncnc3c2cnn3-c2ccccc2)CC1,134%,6.3µM*,-3%,>57
COc1cccc(Cn2nnc(C(=O)Nc3cc(Cl)ccc3OC)c2N)c1,-22%,?,12%,>57
COc1ccc(CCNc2nc(C)nc3c2oc2ccccc23)cc1OC,101%,10µM*,-2%,>57
COc1ccc2cc3cc(C(=O)Nc4ccc5c(c4)OCCO5)oc3nc2c1,48%,1µM*,0%,>57
Cn1c(C(=O)NCC2CCCO2)cc2c(=O)n(C)c3ccccc3c21 (stereo unspecified),4µM*[single pt active],5%,12%,>57
Cc1c(Cl)cccc1NC(=O)CN1C(=O)CSc2ncccc21,3.2µM*[single pt active],?,11%,>57
Cc1cccc(OCC(O)CN2C(C)(C)CC(O)CC2(C)C)c1C (stereo unspecified),15%,-3%,-1%,>57
CC1=C(C(=O)OC(C)C)C(c2ccccn2)n2ncnc2N1 (stereo unspecified),4µM*[single pt active],14%,14%,>57
CN(c1nnc(N)s1)C1CCCCC1,4µM*[single pt active],-2%,21%,>57
COc1ccc(Oc2ncc3nc(C)c(=O)n(C[C@H]4CCCO4)c3n2)cc1,69%,?,-3%,>57
COc1cccc(Cn2c(=O)c(-c3cn(C)c4ccccc34)nc3cncnc32)c1,-5%,?,-2%,>57
COC(=O)N1CCC2(CCN(Cc3nccs3)CC2)CC1,-6%,1%,2%,>57
SMILES,AmpC inh no det,LT uptake inh,AmpC det inh,SmPrx2 inh
O=C(Nc1ccc2c(c1)OCCO2)c1ccco1,3%,10µM*,9%,>57
COc1ccc(C(=O)N2CCC3(CC2)CN(c2ccccc2)C3)cc1,92%,1%,2%,>57
CCOc1ccc(-n2c(CC)nc3ccccc3c2=O)cc1,3.2µM*[single pt active],-17%,12%,>57
CC1(C)S[C@@H]2[C@H](NC(=O)[C@@H](N)c3ccccc3)C(=O)N2[C@H]1C(=O)O[C@H]1OC(=O)c2ccccc21,0.04µM*,-7%[3.58 µM],?,>57
COc1ccccc1CNC(=O)c1cc2c(=O)n(C)c3ccccc3c2n1C,4µM*[single pt active],3%,11%,>57
COc1cccc(Cn2c(=O)c(-c3ccc(Cl)cc3)nc3cnc(OC)nc32)c1,19%,?,-1%,>57
Cc1ccccc1-c1noc(-c2ccc(O)cc2)n1,-7%,10µM*,-3%,nt
O=C(c1ccco1)N1CCN(c2ncnc3c2cnn3-c2ccccc2)CC1,-1%,nt,-4%,>57
CCOC(=O)N1CCN(C(=O)c2cnn3ccccc23)CC1,4µM*[single pt active],5%,25%,>57
COc1ccc(Cl)cc1NC(=O)Cn1c(=O)n2nc(C)nc2c2ccccc21,4µM*[single pt active],-4%,11%,>57
C[C@H]1C[C@@H]2[C@H]3CCC4=CC(=O)C=C[C@@]4(C)[C@]3(Cl)[C@@H](Cl)C[C@]2(C)[C@]1(O)C(=O)COP(=O)(O)O,-15%[5.75 µM],-9%[8 µM],-10%[5.75 µM],>57
CC(C)(C)NC(=O)C1CCCN(S(=O)(=O)c2cccc3cccnc23)C1 (stereo unspecified),4µM*[single pt active],-6%,12%,>57
O=C1C2[C@@H](c3ccccc3)N[C@@H](c3ccccc3)C1[C@H](c1ccccc1)N[C@H]2c1ccccc1,0%[5.75 µM],-4%[8 µM],-6%[5.75 µM],>57
Cn1c(C(=O)NCCN2CCN(Cc3ccccc3)CC2)cc2c(=O)n(C)c3ccccc3c21,?,-2%,7%,>57
O=C(CN1CCN(Cc2ccc(F)cc2)C1=O)NCc1cccs1,13%,-9%,11%,>57
NC(=NCCC[C@@H](N)C(=O)O)N[N+](=O)[O-],7%,2%,-4%,>57
O=C(C1CC(c2ccc(F)cc2)=NO1)N1CCN(c2ccccc2)CC1 (stereo unspecified),4µM*[single pt active],-15%,12%,>57
Cc1ccc(OCC(O)CN2CCN(CC(O)COc3ccc(C)cc3)CC2)cc1 (stereo unspecified),103%,8%,2%,>57
CN[C@H]1[C@H]2[C@H]3CCN2C[C@@H]1O3,6%,?,1%,>57
O=C(Nc1nc(-c2ccc(S(=O)(=O)N3CCCC3)cc2)cs1)c1cccs1,-12%,-26%,-1%,>57
CN1CCN(c2cc3c(c4c2[nH]c2ccccc24)C(=O)CC(C)(C)C3)CC1,3.2µM*[single pt active],?,12%,>57
N#CC(C#N)=NNc1ccc2cn[nH]c2c1,-1%[5.75 µM],-11%[8 µM],-4%[5.75 µM],nt
Cc1ccc(-c2nc(CSCC(=O)N3CCCC3)c(C)o2)cc1,67%,7%,-1%,>57
COc1ccc(NC(=O)c2nnn(Cc3cccc(F)c3)c2N)c(OC)c1,2.5µM*[single pt active],-4%,11%,>57
O=C1OC2(c3ccc(O)cc3Oc3cc(O)ccc32)c2c1c(-c1ccccc1)c(-c1ccccc1)c(-c1ccccc1)c2-c1ccccc1,2.5µM*,?,-5%[5.75 µM],>57
O=C(NCCCN1CCOCC1)c1ccc(CS(=O)(=O)c2c(Cl)cccc2Cl)o1,3.2µM*[single pt active],-12%,18%,>57
O=C(Cn1c(=O)n(Cc2ccco2)c(=O)c2ccccc21)Nc1cccc(Cl)c1,2.5µM*[single pt active],2.5µM*,13%,>57
O=C(COC(=O)c1cc(-c2ccco2)nc2ccccc12)NCc1ccc2c(c1)OCO2,13µM*,?,-12%,>57
O=C(CSc1nccc2ccccc12)N1CCN(c2ccccn2)CC1,17%,5µM*,10%,>57
Cc1csc(Sc2nc3c(c(=O)[nH]c(=O)n3C)n2CCCc2ccccc2)n1,16µM*[single pt active],-13%,-5%,>57
